A number with no mark means an inactive call. Records with an inconclusive call do not appear. Entries that show only a call come without a potency. Activity calls are given as the source filed them. Calls come from the whole dose curve; as a rule, active = well fitted curve in the direction sought with a large enough effect; inconclusive = small, poorly fitted or top-dose-only effect, or another doubt; inactive = no such curve, though single readings can be large; an effect the other way counts as inactive or inconclusive.
Key:
[1] = system: Nanoluciferase (engineered Oplophorus gracilirostris luciferase); test: Primary Nanoluciferase (NLuc) qHTS assay for identification of artifact compounds. (AID 1845222); conditions: NLuc-conditioned medium, Nano-Glo luminescence, 5 min; series mostly up to 54.1 µM;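 note: NLuc secreted into diluted conditioned medium of S16 cells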
In short: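 qHTS format, against NLuc in S16 cell-conditioned medium. Nano-Glo substrate 1:100 was added after 15 min at room temperature. Luminescence was taken after a further 5 min.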

[2] = Primary redox qHTS assay for identification of artifact compounds. (AID 1845223); conditions: Amplex Red/HRP redox cycling with DTT, fluorescence; series mostly up to 53.8 µM
In short: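 Redox-cycling detection via DTT (250 uM final) oxidation coupled to Amplex Red (25 uM)/HRP (250 mU/mL) in HBSS. 15 min preincubation plus 30 min after DTT, room temperature. Ex/Em 525/598 nm; 4-parameter Hill fit against DMSO and 10 uM DA3003.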

| Structure (SMILES) | Potency [1] | Potency [2] | activity, negative = inhibition [1] | redox activity (% of DA3003) [2] |
| --- | --- | --- | --- | --- |
| CC(=O)OC1C(O)C(C)(O)C(/C=C/C(=O)O)C2(C)CCCC(C)(C)C12 (stereo unspecified) | inactive | inactive |  |  |
| C=C1CC23CC1CCC2C12OC(=O)C(C)(C(O)CC1O)C2C3C(=O)O (stereo unspecified) | inactive | inactive |  |  |
| C=C1C(=O)O[C@@H]2C[C@]3(C)[C@@H](CCC(C)=O)[C@@H]3C[C@H]12 | inactive | inactive |  |  |
| O=C(CCCCC1CCCCC1)N1CCC(c2cnc[nH]2)CC1 | inactive | inactive |  |  |
| CC1(C)C[C@H](O)C[C@@]2(C)[C@H]1[C@H](O)C=C1COC(=O)[C@@]12O | inactive | inactive |  |  |
| CC[C@H]1OC(=O)[C@H](C)[C@@H](O[C@H]2C[C@@](C)(OC)[C@@H](O)[C@H](C)O2)C(C)[C@@H](O[C@@H]2O[C@H](C)C[C@H](N(C)C)[C@H]2O)[C@](C)(O)C[C@@H](C)CN(C)[C@H](C)[C@@H](O)[C@]1(C)O (stereo partly specified) | inactive | inactive |  |  |
| O=C(O)CC1(O)C(=O)Nc2ccccc21 (stereo unspecified) | inactive | inactive |  |  |
| CC(=O)c1[nH]cc(CCC(=O)O)c1CC(=O)O | inactive | inactive |  |  |
| Nc1ncnc2c1ncn2[C@H]1O[C@@H](C(=O)N2CCN(CC(=O)Nc3cccc4c3CNC4=O)CC2)[C@H](O)[C@@H]1O | inactive | inactive |  |  |
| C=C(C)[C@@H]1CC[C@]2(C(=O)O)CC[C@]3(C)C(CCC4[C@]5(C)C(CC[C@]43C)C(C)(C)[C@@H](O)[C@@H]5C(=O)O)C12 (stereo partly specified) | inactive | inactive |  |  |
| C[C@H]1/C=C/C=C/C=C/C=C/C=C/[C@@H](O)[C@H](C(=O)O)[C@H](O)C[C@H](O)CCC[C@H](O)C[C@H](O)C[C@H](O)[C@@H](C)C(=O)O[C@@H]1C | inactive | inactive |  |  |
| CC1OC(OC2CCC3(C)C(CCC4(C)C3C=CC35OCC6(CCC(C)(C)CC63)CCC45C)C2(C)CO)C(OC2OC(CO)C(O)C(O)C2O)C(O)C1OC1OC(CO)C(O)C(O)C1O (stereo unspecified) |  |  | 3.75% [at 11.6 µM] | 12.4% [at 11.5 µM] |
| CC1=CC(=O)CC(C)(C)C1CO[C@@H]1O[C@H](CO)[C@@H](O)[C@H](O)[C@H]1O (stereo partly specified) | inactive | inactive |  |  |
| Cc1ccc(Nc2nnc(-c3ccc([N+](=O)[O-])cc3)o2)cc1Cl | inactive | inactive |  |  |
| O=C(N[C@@H]1CC[C@@H](c2cccc(F)c2F)CN(CC(F)(F)F)C1=O)N1CCC(n2c(=O)[nH]c3ncccc32)CC1 | inactive | inactive |  |  |
| CNC(C)C(=O)NC(C(=O)N1CCCC1C(=O)Nc1cccc2ncccc12)C(C)C (stereo unspecified) | inactive | inactive |  |  |
| CC(C)=CCC[C@](C)(O[C@@H]1O[C@H](CO)[C@@H](O)[C@H](O)[C@H]1O)[C@H]1CC[C@]2(C)[C@@H]1[C@H](O)CC1[C@@]3(C)CC[C@H](O)C(C)(C)C3[C@@H](O[C@@H]3O[C@H](CO)[C@@H](O)[C@H](O)[C@H]3O[C@@H]3O[C@@H](C)[C@H](O)[C@@H](O)[C@H]3O)C[C@]12C (stereo partly specified) |  |  | 4.23% [at 11.6 µM] | 5.49% [at 11.5 µM] |
| COC(=O)c1ccc(OC)cc1O[C@@H]1O[C@H](CO[C@@H]2OC[C@@H](O)[C@H](O)[C@H]2O)[C@@H](O)[C@H](O)[C@H]1O | inactive | inactive |  |  |
| Cc1cn(C[C@H](N)C(=O)O)c(=O)n(Cc2ccsc2C(=O)O)c1=O | inactive | inactive |  |  |
| CCC(C)C1NC(=O)C2C(C)CCN2C(=O)C(CC(O)CO)OC(=O)CCNC(=O)C(C)N(C)C(=O)C(C(C)C)N(C)C1=O (stereo unspecified) | inactive | inactive |  |  |

| Structure (SMILES) | Potency [1] | Potency [2] | activity, negative = inhibition [1] | redox activity (% of DA3003) [2] |
| --- | --- | --- | --- | --- |
| O=C(OC[C@H]1O[C@H](O[C@]2(CO)O[C@H](CO)[C@@H](O)[C@@H]2O)[C@H](O)[C@@H](O)[C@@H]1O)c1ccc(O)cc1 | inactive | inactive |  |  |
| CC1(C(=O)O)CCCC2(C)C3CC4C5CC3(CCC12)CC45C (stereo unspecified) | inactive | inactive |  |  |
| COc1ccc(/C=C/C(=O)O[C@@H]2[C@@H](OC(C)=O)[C@@H](OC(C)=O)[C@H](O[C@H]3[C@@H]4C=CO[C@@H](O[C@@H]5O[C@H](CO)[C@@H](O)[C@H](O)[C@H]5O)[C@@H]4[C@@]4(CO)O[C@@H]34)O[C@H]2C)cc1 | inactive | inactive |  |  |
| O=C(O)Cc1cn([C@@H]2OC[C@@H](O[C@@H]3O[C@H](CO)[C@@H](O)[C@H](O)[C@H]3O)[C@H](O)[C@H]2O[C@@H]2O[C@H](CO)[C@@H](O)[C@H](O)[C@H]2O)c2ccccc12 | inactive | inactive |  |  |
| COc1cnc(-c2ccc(Cn3c(CC(C)(C)C(=O)O)c(SC(C)(C)C)c4cc(OC[C@@H]5Cc6ccccc6N5C(C)=O)ccc43)cc2)nc1 | inactive | inactive |  |  |
| NC(=O)C(O[C@@H]1O[C@H](CO[C@@H]2O[C@H](CO)[C@@H](O)[C@H](O)[C@H]2O)[C@@H](O)[C@H](O)[C@H]1O)c1ccccc1 (stereo partly specified) | inactive | inactive |  |  |
| CC(C)(O)C(O)C(=O)OCc1ccc(O[C@@H]2O[C@H](CO)[C@@H](O)[C@H](O)[C@H]2O)cc1 (stereo partly specified) | inactive | inactive |  |  |
| Cc1ccc(Cl)cc1N(CC(=O)Nc1c(F)cccc1F)S(C)(=O)=O | inactive | inactive |  |  |
| C/C(=C\CCC(C)C1CC(O)C2(C)C3CCC4C(C)(C)C(OC5OCC(O)C(O)C5O)CCC45CC35CC(O)C12C)C(=O)O (stereo unspecified) | inactive | inactive |  |  |
| CC1=C2CC3C(CCC3(C)O)C(C)(O)CC2OC1=O (stereo unspecified) | inactive | inactive |  |  |
| O=C(/C=C/c1ccc(O)c(O)c1)O[C@H]1[C@@H]2C=CO[C@@H](O[C@@H]3O[C@H](CO)[C@@H](O)[C@H](O)[C@H]3O)[C@@H]2[C@@]2(CO)O[C@@H]12 | inactive | inactive |  |  |
| N=C(N)c1ccc2nc(-c3cc(CC(=O)NC(CC(=O)O)C(=O)O)cc(-c4cc(S(N)(=O)=O)ccc4O)c3O)[nH]c2c1 (stereo unspecified) | inactive | inactive |  |  |
| CC1(C)CCCC2(C)c3c4c(c(=O)oc(=O)c3=CCC12)=CCC1C(C)(C)CCCC41C (stereo unspecified) | inactive | inactive |  |  |
| CC(=O)NC1C(OC2CCC3(C)C(CCC4(C)C3CC=C3C5CC(C)(C)CCC5(C(=O)O)C(O)CC34C)C2(C)C)OC(CO)C(O)C1O (stereo unspecified) | inactive | inactive |  |  |
| COc1ccc(O[C@@H]2O[C@H](CO)[C@@H](O)[C@H](O)[C@H]2O)cc1OC | inactive | inactive |  |  |
| CCCN(CCN1CCN(c2ccccc2OC)CC1)C1CCc2ncsc2C1 (stereo unspecified) | inactive | inactive |  |  |
| CC1(C)[C@H]2C[C@H](C/C=C\CCCC(=O)O)[C@@H](NC(=O)c3csc4ccc(O)cc34)[C@@H]1C2 | inactive | inactive |  |  |
| CC(CNS(=O)(=O)C(C)C)c1ccc(-c2ccc(C#N)cc2)cc1 (stereo unspecified) | inactive | inactive |  |  |
| CC(C)[C@@](O)(c1ccc2cc(OC(F)F)c(OC(F)F)cc2c1)c1cn[nH]n1 | inactive | inactive |  |  |
| CN1C(=O)N(c2cc(Cl)cc(Cl)c2)C(=O)[C@@]1(C)Cc1ccc(Br)cc1 | inactive | inactive |  |  |

| Structure (SMILES) | Potency [1] | Potency [2] | activity, negative = inhibition [1] | redox activity (% of DA3003) [2] |
| --- | --- | --- | --- | --- |
| O=C(C[C@@H]1C(C(=O)O)=CO[C@@H](O[C@@H]2O[C@H](CO)[C@@H](O)[C@H](O)[C@H]2O)/C1=C\CO)OCCc1ccc(O)cc1 | inactive | inactive |  |  |
| C=C1CCC2(OC1)OC1CC3C4CC=C5CC(O)CC(O[C@@H]6OC[C@H](OC(=O)C(O)C(C)CC)[C@H](O)[C@H]6O[C@@H]6O[C@@H](C)[C@H](O)[C@@H](O)[C@H]6O)C5(C)C4CCC3(C)C1C2C (stereo partly specified) |  |  | 4.49% [at 11.6 µM] | -3.18% [at 11.5 µM] |
| C=C[C@@](C)(CCC=C(C)C)O[C@@H]1O[C@H](CO[C@@H]2OC[C@H](O)[C@H](O)[C@H]2O)[C@@H](O)[C@H](O)[C@H]1O | inactive | inactive |  |  |
| COC(=O)C1C(c2ccc(O)cc2)C(C(=O)O)C1c1ccc(O)cc1 (stereo unspecified) | inactive | inactive |  |  |
| C[C@@H]1O[C@@H](O[C@H]2[C@@H]3C=CO[C@@H](O[C@@H]4O[C@H](CO)[C@@H](O)[C@H](O)[C@H]4O)[C@@H]3[C@@]3(CO)O[C@@H]23)[C@H](O)[C@H](OC(=O)/C=C/c2ccc(O)cc2)[C@H]1OC(=O)/C=C/c1ccc(O)cc1 | inactive | inactive |  |  |
| CC(C)NC(=O)c1ccc(C#Cc2ccncc2)cn1 | inactive | inactive |  |  |
| COc1ccccc1CN[C@H]1CCCN[C@H]1c1ccccc1 | inactive | inactive |  |  |
| CN1CCc2cc(Cl)c(O)cc2[C@@H](c2cccc3c2OCC3)C1 | inactive | inactive |  |  |
| C=C1CCC2[C@](C)(CO)CCC[C@@]2(C)[C@@H]1CCC1=CCOC1=O (stereo partly specified) | inactive | inactive |  |  |
| CC1(C)CC(NC(=O)C(=O)Nc2ccc(Cl)cc2)CC(C)(C)N1 | inactive | inactive |  |  |
| Cc1cc(CO)c(O)c(C(=O)CC2CC(=O)NC(=O)C2)c1 | inactive | inactive |  |  |
| CCC(C)C(N)C(=O)NCCN1CCOCC1 (stereo unspecified) | inactive | inactive |  |  |
| O=C(O)Cc1cn([C@@H]2O[C@H](CO)[C@@H](O)[C@H](O)[C@H]2O[C@@H]2O[C@H](CO)[C@@H](O)[C@H](O)[C@H]2O)c2ccccc12 | inactive | inactive |  |  |
| CC(=O)c1ccc(O[C@@H]2O[C@H](CO[C@@H]3OC[C@@H](O)[C@H](O)[C@H]3O)[C@@H](O)[C@H](O)[C@H]2O)cc1 | inactive | inactive |  |  |
| Cc1ccc(C)c(NC(=O)CNS(=O)(=O)c2ccc3[nH]c(=O)oc3c2)c1 | inactive | inactive |  |  |
| CC1=COC(OC2OC(CO)C(O)C(O)C2O)C2C(CO)CC(OC(=O)/C=C/c3ccc(O)cc3)C12 (stereo unspecified) | inactive | inactive |  |  |
| CC(=O)N[C@H]1[C@H](O[C@H]2CC[C@]3(C)C4CC=C5[C@@H]6CC(C)(C)CC[C@]6(C(=O)O)[C@H](O)C[C@@]5(C)[C@]4(C)CC[C@H]3C2(C)C)O[C@H](CO)[C@@H](O)[C@@H]1O (stereo partly specified) | inactive | inactive |  |  |
| COC(=O)c1c(CC=C(C)C)c(OC2OC(CO)C(O)C(O)C2O)c2ccccc2c1OC1OC(CO)C(O)C(O)C1O (stereo unspecified) | inactive | inactive |  |  |
